{
  "source": "PubChem BioAssay AID709",
  "about": "(SRMLSC, 2007)",
  "note": "About 3,600 (5.5%) of roughly 65,000 compounds were called active. The list comes from a sample in which actives are over-represented; it also holds similar structures and randomly drawn compounds. Values without a mark were called inactive.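 How the source made its calls: active means at 10 µM, mean starting fluorescence two-fold or more over control wells; inactive means the rest.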",
  "data": [
    {"assay": "intrinsic fluorescence of library compounds, ex339/em460 – biochemical, MLSMR library, data from DPM-DC assay, artefact control, profiling panel (AID 709);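 further: signal is the first read of a kinetic run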", "conditions": "compound autofluorescence, ex339/em460 nm, NADH buffer; at 10 µM; stronger effect = higher value; 1 = no-compound wells, NADH background", "values": [
      {"smiles": "c1ccc(CSc2nnc(-c3ccco3)n2Cc2ccccc2)cc1", "fluorescence fold increase": 1.15},
      {"smiles": "O=C(CCN1C(=O)c2ccccc2C1=O)NCCN1CCOCC1", "fluorescence fold increase": 1.02},
      {"smiles": "CCc1nnc(NC(=O)CSc2nnc(COc3ccc(C#N)cc3)n2-c2ccccc2)s1", "fluorescence fold increase": 1.27},
      {"smiles": "O=C(NCc1ccccn1)c1cnc2sccn2c1=O", "fluorescence fold increase": "2.7 (active)"},
      {"smiles": "CC(=O)Nc1ccc(S(=O)(=O)Nc2ccc(N3CCOCC3)c(F)c2)cc1", "fluorescence fold increase": 1.1},
      {"smiles": "COc1ccc(C2CC(c3ccc(C)cc3)Nc3nc(N)nn32)cc1", "note": "(centres undefined)", "fluorescence fold increase": 1.09},
      {"smiles": "CCOc1ccccc1-n1c(SCC(=O)N2CCCC2)nnc1-c1ccoc1C", "fluorescence fold increase": 1.07},
      {"smiles": "O=c1[nH]c(=O)n(Cc2ccco2)c2c1C(C(F)(F)F)(C(F)(F)F)N=C(c1ccco1)N2", "fluorescence fold increase": 1.16},
      {"smiles": "CCOc1ccc(Cn2nnc(C(=O)Nc3ccc(OC)cc3OC)c2N)cc1", "fluorescence fold increase": 1.25},
      {"smiles": "Cc1c(C(=O)N2CCOCC2)[nH]c2ccc(OCc3ccccc3)cc12", "fluorescence fold increase": 1.13},
      {"smiles": "CCn1ncc(C2=NOC(C(=O)N3CCN(c4ccccc4)CC3)C2)c1C", "note": "(centres undefined)", "fluorescence fold increase": 1.14},
      {"smiles": "COCCn1c(C)cc(C(=O)CSc2ncnc3sc4c(c23)CCC4)c1C", "fluorescence fold increase": 1.55},
      {"smiles": "COc1cc(OC)cc(C(=O)Nc2ccc(-c3nc4ccccc4o3)c(O)c2)c1", "fluorescence fold increase": "2.11 (active)"},
      {"smiles": "CCOc1ccc(S(=O)(=O)n2ccnc2)c2ccccc12", "fluorescence fold increase": 1.04},
      {"smiles": "O=C(c1ccco1)N1CCN(c2cccc(Cl)c2)CC1", "fluorescence fold increase": 1.03},
      {"smiles": "CN1C(=O)c2ccc(NC(=O)C3CCCCC3)cc2C1=O", "fluorescence fold increase": "4.96 (active)"},
      {"smiles": "COc1ccc(OC)c(C(=O)CSc2nnc(-c3cccs3)o2)c1", "fluorescence fold increase": "3.64 (active)"},
      {"smiles": "CCOC(=O)c1oc2ccccc2c1NC(=O)c1cccs1", "fluorescence fold increase": 1.25},
      {"smiles": "C=CCn1c(N)c(C(=O)OCC(C)C)c2nc3ccccc3nc21", "fluorescence fold increase": "3.79 (active)"},
      {"smiles": "COc1ccc(-c2nnc(SCC(=O)c3cccs3)o2)c(OC)c1", "fluorescence fold increase": 1.12},
      {"smiles": "CCOC(=O)N1CCN(C(=O)c2n[nH]c(=O)c3ccccc23)CC1", "fluorescence fold increase": 1.04},
      {"smiles": "CCCC(=O)Nc1cccc(-c2cn3ccsc3n2)c1", "fluorescence fold increase": 1.09},
      {"smiles": "Cn1c(=O)c2c(nc(CN3CCOCC3)n2Cc2ccccc2)n(C)c1=O", "fluorescence fold increase": 1.04},
      {"smiles": "COC(=O)COc1ccc(S(=O)(=O)Nc2ccc(NC(C)=O)cc2)cc1", "fluorescence fold increase": 1.1},
      {"smiles": "CC(C)C(=O)N1CCN(c2nc(-c3ccccc3)c3c(c2C#N)CC(C)(C)OC3)CC1", "fluorescence fold increase": "2.34 (active)"},
      {"smiles": "COc1ccc2c3c(c(=O)oc2c1OCC(=O)C(C)(C)C)CCCC3", "fluorescence fold increase": "2.12 (active)"},
      {"smiles": "Cc1nc2ccccc2cc1O", "fluorescence fold increase": "2.48 (active)"},
      {"smiles": "CCOC(=O)N1CCN(C(=O)c2cc3c(-c4ccc(Cl)cc4)nn(C)c3s2)CC1", "fluorescence fold increase": 1.19},
      {"smiles": "CCC(=O)Nc1ccc(C(=O)Nc2ccc3c(c2)C(=O)N(CC2CCCO2)C3=O)cc1", "note": "(centres undefined)", "fluorescence fold increase": 1.59},
      {"smiles": "COC(=O)c1cn(CC(=O)NCc2cccs2)c2ccccc12", "fluorescence fold increase": 1.12},
      {"smiles": "O=C(COc1ccccc1)NCc1ccc2c(c1)OCO2", "fluorescence fold increase": 1.08},
      {"smiles": "CC(=O)N1CC2(C)CN(C(C)=O)CC(C)(C1)C2=O", "fluorescence fold increase": 1.11},
      {"smiles": "CC(C)C[C@H](NC(=O)[C@@H]1O[C@H]1C(=O)O)C(=O)NCCCCN=C(N)N", "fluorescence fold increase": 1.01},
      {"smiles": "CCN1CCCC1CNc1ncnc2c1[nH]c1ccc(F)cc12", "note": "(centres undefined)", "fluorescence fold increase": "3.05 (active)"},
      {"smiles": "CN(C)c1nc2n(c(=O)n1)CCO2", "fluorescence fold increase": 1.07},
      {"smiles": "C/C(=C\\c1ccco1)C1Nc2cccc3cccc(c23)N1", "fluorescence fold increase": 1.19},
      {"smiles": "Cc1ccccc1NC(=O)Cc1nnc(SCC(=O)N2CCN(c3ccccc3)CC2)n1C", "fluorescence fold increase": 1},
      {"smiles": "CCCC(=O)N1c2ccccc2NC2=C(C(=O)CCC2)C1c1ccc(F)cc1", "note": "(centres undefined)", "fluorescence fold increase": 1.08},
      {"smiles": "CCN(CC)Cc1c(C(=O)OC)nnn1-c1nonc1N", "fluorescence fold increase": 1.05},
      {"smiles": "N/C(=N\\c1nc2ccccc2o1)NC(=O)C(Cc1ccccc1)N1C(=O)c2ccccc2C1=O", "note": "(centres undefined)", "fluorescence fold increase": 1.09},
      {"smiles": "Fc1ccc(-c2nnc3sc(-c4ccc5c(c4)OCO5)nn23)cc1", "fluorescence fold increase": "2.05 (active)"},
      {"smiles": "Cc1onc(-c2ccccc2)c1C(=O)N1CCOCC1", "fluorescence fold increase": 1.04},
      {"smiles": "CCCOc1ccc(CN(CCO)CCO)cc1C(=O)OC", "fluorescence fold increase": 1.07},
      {"smiles": "COc1cc2c(cc1NC(=O)CN1CCN(S(=O)(=O)c3ccc(F)cc3)CC1)oc1ccccc12", "fluorescence fold increase": "2.72 (active)"},
      {"smiles": "COCCNC(=O)c1snc2ccc(Cl)cc12", "fluorescence fold increase": 1.2},
      {"smiles": "O=C(COc1ccccc1)NCCc1nc2ccccc2[nH]1", "fluorescence fold increase": 1.13},
      {"smiles": "C=CCNc1nnc(SCC(=O)N2CCCCC2)c2ccccc12", "fluorescence fold increase": "2.26 (active)"},
      {"smiles": "CCN(CC)c1ccc2oc(=O)c(C)nc2c1", "fluorescence fold increase": 0.59},
      {"smiles": "CCOC(=O)C1CCN(C(=O)CSc2cc(=O)n(C)c3ccccc23)CC1", "fluorescence fold increase": 1.32},
      {"smiles": "c1ccc(-n2ncc3c(N4CCCC4)ncnc32)cc1", "fluorescence fold increase": 1.04},
      {"smiles": "N#Cc1nc(COc2ccc(Cl)cc2)oc1N1CCCC1", "fluorescence fold increase": 1.02},
      {"smiles": "O=c1[nH][nH]c(=O)c2cc(N3CCCC3)ccc12", "fluorescence fold increase": "2.65 (active)"},
      {"smiles": "CN(c1ccccc1)c1ccc(/C=c2\\s/c(=C(/C#N)C(=O)C(C)(C)C)n(Cc3ccco3)c2=O)cc1", "fluorescence fold increase": 0.95},
      {"smiles": "Cn1c(CCN2CCCCCC2)nc2cc(NC(=O)Nc3ccccc3)ccc21", "fluorescence fold increase": 1.24},
      {"smiles": "O=C(c1cccs1)N1CCN(C(=O)N2CCOCC2)CC1", "fluorescence fold increase": 1.11},
      {"smiles": "COc1ccc(OC)c(-n2cc3c(=O)n(C)c(=O)n(C)c3c2)c1", "fluorescence fold increase": 1.3},
      {"smiles": "CCOC(=O)N1CCC(NC(=O)CN2C(=O)COc3ccc(C(C)(C)C)cc32)CC1", "fluorescence fold increase": 1.02},
      {"smiles": "Cc1nc2nc(COc3ccccc3)[nH]n2c(=O)c1C", "fluorescence fold increase": 1.17},
      {"smiles": "CC1CN(C2CCN(C(=O)COc3ccccc3)CC2)CC(C)O1", "note": "(centres undefined)", "fluorescence fold increase": 1.1},
      {"smiles": "Cn1c(C(=O)NCCCN2CCCCC2)cc2sccc21", "fluorescence fold increase": 1.19},
      {"smiles": "O=C(COc1ccccc1F)NC1CC1", "fluorescence fold increase": 1.01},
      {"smiles": "CC1CN(C(=O)c2ccc3c(c2)OCO3)OC(c2ccccc2)O1", "note": "(centres undefined)", "fluorescence fold increase": 1.07},
      {"smiles": "Cc1cc(C)c(C#N)c(SCc2ccc3c(c2)OCO3)n1", "fluorescence fold increase": 1.09},
      {"smiles": "CC(=O)NC1=NC(=O)CS1", "fluorescence fold increase": 1.08}
    ]}
  ]
}
